# From the supplement of paper PMC4466140
# How the values were obtained:
# Assay in all cases: SPOT peptide array binding signal intensity (averaged, normalized) (arbitrary units (background-subtracted, floor 0; scale differs between SH3 domains)); higher = stronger binding of the SH3 domain to the peptide
# AgAbp1 = target: AgAbp1
# Method: (§1)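 GST-tagged SH3 domains from S. cerevisiae (Sc), A. gossypii (Ag), C. albicans (Ca) and S. pombe (Sp) were incubated at 10 ug/ml overnight at 4 C on cellulose SPOT membranes carrying 292 synthetic 15-mer peptides mined from the S. cerevisiae proteome (cysteines replaced by serines). Binding was detected with anti-GST antibody, HRP secondary and chemiluminescence, quantified with Genespotter, and reported as normalized spot intensities averaged over biological replicates.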
# AgBbc1 = target: AgBbc1
# Method: as §1
# AgBem1-D1 = target: AgBem1-D1
# Method: as §1
# AgBzz1-D1 = target: AgBzz1-D1
# Method: as §1
# AgBzz1-D2 = target: AgBzz1-D2
# Method: as §1
# AgCyk3 = target: AgCyk3
# Method: as §1
# AgFus1 = target: AgFus1
# Method: as §1
# AgHof1 = target: AgHof1
# Method: as §1
# AgHse1 = target: AgHse1
# Method: as §1
# AgLsb1 = target: AgLsb1
# Method: as §1
# AgLsb4 = target: AgLsb4
# Method: as §1
# AgMyo5 = target: AgMyo5
# Method: as §1
# AgNbp2 = target: AgNbp2
# Method: as §1
# AgRvs167 = target: AgRvs167
# Method: as §1
# AgSho1 = target: AgSho1
# Method: as §1
# AgSla1-D1-D2 = target: AgSla1-D1-D2
# Method: as §1
# AgSla1-D3 = target: AgSla1-D3
# Method: as §1
# CaAbp1-D1 = target: CaAbp1-D1
# Method: as §1
# CaAbp1-D2 = target: CaAbp1-D2
# Method: as §1
# CaBbc1 = target: CaBbc1
# Method: as §1
# CaBem1-D1 = target: CaBem1-D1
# Method: as §1
# CaBzz1-D1 = target: CaBzz1-D1
# Method: as §1
# CaBzz1-D2 = target: CaBzz1-D2
# Method: as §1
# CaCyk3 = target: CaCyk3
# Method: as §1
# CaFus1 = target: CaFus1
# Method: as §1
# CaHof1 = target: CaHof1
# Method: as §1
# CaHse1 = target: CaHse1
# Method: as §1
# CaLsb1 = target: CaLsb1
# Method: as §1
# CaLsb4 = target: CaLsb4
# Method: as §1
# CaMyo5 = target: CaMyo5
# Method: as §1
# CaNbp2 = target: CaNbp2
# Method: as §1
# CaRvs167 = target: CaRvs167
# Method: as §1
# CaRvs167-3 = target: CaRvs167-3
# Method: as §1
# CaSho1 = target: CaSho1
# Method: as §1
# CaSla1-D1-D2 = target: CaSla1-D1-D2
# Method: as §1
# CaSla1-D3 = target: CaSla1-D3
# Method: as §1
# ScAbp1 = target: ScAbp1
# Method: as §1
# ScBbc1 = target: ScBbc1
# Method: as §1
# ScBem1-D1 = target: ScBem1-D1
# Method: as §1
# ScBzz1-D1 = target: ScBzz1-D1
# Method: as §1
# ScBzz1-D2 = target: ScBzz1-D2
# Method: as §1
# ScCyk3 = target: ScCyk3
# Method: as §1
# ScFus1 = target: ScFus1
# Method: as §1
# ScHof1 = target: ScHof1
# Method: as §1
# ScHse1 = target: ScHse1
# Method: as §1
# ScLsb1 = target: ScLsb1
# Method: as §1
# ScLsb2 = target: ScLsb2
# Method: as §1
# ScLsb3 = target: ScLsb3
# Method: as §1
# ScLsb4 = target: ScLsb4
# Method: as §1
# ScMyo3 = target: ScMyo3
# Method: as §1
# ScMyo5 = target: ScMyo5
# Method: as §1
# ScNbp2 = target: ScNbp2
# Method: as §1
# ScPex13 = target: ScPex13
# Method: as §1
# ScRvs167 = target: ScRvs167
# Method: as §1
# ScSho1 = target: ScSho1
# Method: as §1
# ScSla1-D1-D2 = target: ScSla1-D1-D2
# Method: as §1
# ScSla1-D3 = target: ScSla1-D3
# Method: as §1
# SpAbp1-D1 = target: SpAbp1-D1
# Method: as §1
# SpBbc1 = target: SpBbc1
# Method: as §1
# SpBzz1-D1 = target: SpBzz1-D1
# Method: as §1
# SpBzz1-D2 = target: SpBzz1-D2
# Method: as §1
# SpCyk3 = target: SpCyk3
# Method: as §1
# SpHof1 = target: SpHof1
# Method: as §1
# SpHof1-2 = target: SpHof1-2
# Method: as §1
# SpHof1-3 = target: SpHof1-3
# Method: as §1
# SpHse1 = target: SpHse1
# Method: as §1
# SpLsb1 = target: SpLsb1
# Method: as §1
# SpLsb4 = target: SpLsb4
# Method: as §1
# SpMyo1 = target: SpMyo1
# Method: as §1
# SpNbp2 = target: SpNbp2
# Method: as §1
# SpPex13 = target: SpPex13
# Method: as §1
# SpRvs167 = target: SpRvs167
# Method: as §1
# SpSla1-D1-D2 = target: SpSla1-D1-D2
# Method: as §1
# SpSla1-D3 = target: SpSla1-D3
# Method: as §1
binder,measurement,setting,value
QRKSLRRPTLSKPAV,SPOT peptide array binding signal intensity,AgAbp1,32
same,SPOT peptide array binding signal intensity,AgBbc1,108
same,SPOT peptide array binding signal intensity,AgBem1-D1,210
same,SPOT peptide array binding signal intensity,AgBzz1-D1,40.5
same,SPOT peptide array binding signal intensity,AgBzz1-D2,42
same,SPOT peptide array binding signal intensity,AgCyk3,1
same,SPOT peptide array binding signal intensity,AgFus1,336
same,SPOT peptide array binding signal intensity,AgHof1,66
same,SPOT peptide array binding signal intensity,AgHse1,244
same,SPOT peptide array binding signal intensity,AgLsb1,4.25
same,SPOT peptide array binding signal intensity,AgLsb4,17
same,SPOT peptide array binding signal intensity,AgMyo5,1.5
same,SPOT peptide array binding signal intensity,AgNbp2,108
same,SPOT peptide array binding signal intensity,AgRvs167,1.67
same,SPOT peptide array binding signal intensity,AgSho1,10
same,SPOT peptide array binding signal intensity,AgSla1-D1-D2,14
same,SPOT peptide array binding signal intensity,AgSla1-D3,3.75
same,SPOT peptide array binding signal intensity,CaAbp1-D1,272
same,SPOT peptide array binding signal intensity,CaAbp1-D2,220
same,SPOT peptide array binding signal intensity,CaBbc1,338
same,SPOT peptide array binding signal intensity,CaBem1-D1,79
same,SPOT peptide array binding signal intensity,CaBzz1-D1,78
same,SPOT peptide array binding signal intensity,CaBzz1-D2,104
same,SPOT peptide array binding signal intensity,CaCyk3,16.5
same,SPOT peptide array binding signal intensity,CaFus1,298
same,SPOT peptide array binding signal intensity,CaHof1,≤ 0
same,SPOT peptide array binding signal intensity,CaHse1,10
same,SPOT peptide array binding signal intensity,CaLsb1,0.5
same,SPOT peptide array binding signal intensity,CaLsb4,89.5
same,SPOT peptide array binding signal intensity,CaMyo5,3.5
same,SPOT peptide array binding signal intensity,CaNbp2,319
same,SPOT peptide array binding signal intensity,CaRvs167,17.5
same,SPOT peptide array binding signal intensity,CaRvs167-3,5.5
same,SPOT peptide array binding signal intensity,CaSho1,76
same,SPOT peptide array binding signal intensity,CaSla1-D1-D2,118
same,SPOT peptide array binding signal intensity,CaSla1-D3,≤ 0
same,SPOT peptide array binding signal intensity,ScAbp1,52.5
same,SPOT peptide array binding signal intensity,ScBbc1,45.8
same,SPOT peptide array binding signal intensity,ScBem1-D1,53
same,SPOT peptide array binding signal intensity,ScBzz1-D1,32
same,SPOT peptide array binding signal intensity,ScBzz1-D2,43
same,SPOT peptide array binding signal intensity,ScCyk3,17
same,SPOT peptide array binding signal intensity,ScFus1,151
same,SPOT peptide array binding signal intensity,ScHof1,0.5
same,SPOT peptide array binding signal intensity,ScHse1,1190
same,SPOT peptide array binding signal intensity,ScLsb1,4
same,SPOT peptide array binding signal intensity,ScLsb2,6
same,SPOT peptide array binding signal intensity,ScLsb3,356
same,SPOT peptide array binding signal intensity,ScLsb4,10.5
same,SPOT peptide array binding signal intensity,ScMyo3,0.5
same,SPOT peptide array binding signal intensity,ScMyo5,1
same,SPOT peptide array binding signal intensity,ScNbp2,183
same,SPOT peptide array binding signal intensity,ScPex13,≤ 0
same,SPOT peptide array binding signal intensity,ScRvs167,25
same,SPOT peptide array binding signal intensity,ScSho1,250
same,SPOT peptide array binding signal intensity,ScSla1-D1-D2,370
same,SPOT peptide array binding signal intensity,ScSla1-D3,38.8
same,SPOT peptide array binding signal intensity,SpAbp1-D1,101
same,SPOT peptide array binding signal intensity,SpBbc1,3.5
same,SPOT peptide array binding signal intensity,SpBzz1-D1,202
same,SPOT peptide array binding signal intensity,SpBzz1-D2,≤ 0
same,SPOT peptide array binding signal intensity,SpCyk3,≤ 0
same,SPOT peptide array binding signal intensity,SpHof1,38.8
same,SPOT peptide array binding signal intensity,SpHof1-2,6.5
same,SPOT peptide array binding signal intensity,SpHof1-3,375
same,SPOT peptide array binding signal intensity,SpHse1,140
same,SPOT peptide array binding signal intensity,SpLsb1,8.75
same,SPOT peptide array binding signal intensity,SpLsb4,99
same,SPOT peptide array binding signal intensity,SpMyo1,7.75
same,SPOT peptide array binding signal intensity,SpNbp2,63.5
same,SPOT peptide array binding signal intensity,SpPex13,10
same,SPOT peptide array binding signal intensity,SpRvs167,14.5
same,SPOT peptide array binding signal intensity,SpSla1-D1-D2,≤ 0
same,SPOT peptide array binding signal intensity,SpSla1-D3,1
